# Results reported in the supplement of paper PMC9023506.
# Structures can show the parent of a compound that is named as a salt.
# How the values were obtained:
# Conditions in all cases: 10 µM; exposure time: 3 h pre-incubation + 3 h imaging
# [1] = tested on: Danio rerio larvae (5 dpf); experiment: activity during period 15 (no stimuli), difference vs DMSO (percentage points (treated minus DMSO)); higher = more of the behaviour than the DMSO vehicle control
# Summary of the method: (§1)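 Library drugs were diluted 1000× from DMSO stocks into egg water to reach 10 µM and applied to 5-dpf wild-type zebrafish larvae in 96-well ProxiPlates, 48 larvae per drug. The larvae stayed exposed for 3 h before imaging and for the 3 h of imaging at 28.5 °C. Behaviour scores, given in percentage points, are the treated mean minus the vehicle mean for movement and upper-half location.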
# [2] = tested on: Danio rerio larvae (5 dpf); experiment: optomotor response to fast red moving lines, difference vs DMSO (percentage points (treated minus DMSO)); higher = more of the behaviour than the DMSO vehicle control
# Summary of the method: as §1
# [3] = tested on: Danio rerio larvae (5 dpf); experiment: optomotor response to green moving lines, difference vs DMSO (percentage points (treated minus DMSO)); higher = more of the behaviour than the DMSO vehicle control
# Summary of the method: as §1
# [4] = tested on: Danio rerio larvae (5 dpf); experiment: habituation to 1-s acoustic pulses, difference vs DMSO (percentage points (treated minus DMSO)); higher = more of the behaviour than the DMSO vehicle control
# Summary of the method: as §1
# [5] = tested on: Danio rerio larvae (5 dpf); experiment: excitability to 1-s acoustic pulses, difference vs DMSO (percentage points (treated minus DMSO)); higher = more of the behaviour than the DMSO vehicle control
# Summary of the method: as §1
# [6] = tested on: Danio rerio larvae (5 dpf); experiment: optomotor response to blue moving lines, difference vs DMSO (percentage points (treated minus DMSO)); higher = more of the behaviour than the DMSO vehicle control
# Summary of the method: as §1
# [7] = tested on: Danio rerio larvae (5 dpf); experiment: startle response to 20-s acoustic pulses, difference vs DMSO (percentage points (treated minus DMSO)); higher = more of the behaviour than the DMSO vehicle control
# Summary of the method: as §1
smiles,measurement,setting,value
CC(=O)O[C@]1(C(C)=O)CC[C@H]2[C@@H]3C=C(C)C4=CC(=O)CC[C@]4(C)[C@H]3CC[C@@]21C [Megestrol Acetate],activity during period 15,[1],-0.283
same,optomotor response,[2],-10.3
COc1c(C)c2c(c(O)c1C/C=C(\C)CCC(=O)OCCN1CCOCC1)C(=O)OC2 [Mycophenolate mofetil],optomotor response to green moving lines,[3],4.99
CN(CCOc1ccc(NS(C)(=O)=O)cc1)CCc1ccc(NS(C)(=O)=O)cc1 [Dofetilide],activity during period 15,[1],-9.09
CC(C)(C#N)c1cc(Cn2cncn2)cc(C(C)(C)C#N)c1 [Anastrozole],habituation to 1-s acoustic pulses,[4],6.34
same,excitability to 1-s acoustic pulses,[5],3.65
same,optomotor response to blue moving lines,[6],-5.16
same,startle response to 20-s acoustic pulses,[7],-0.38
Nc1cccc2c1CN(C1CCC(=O)NC1=O)C2=O (configuration not stated) [Lenalidomide],optomotor response to green moving lines,[3],7.44
same,optomotor response,[2],-0.414
O=C(c1ccc(OCCN2CCCCC2)cc1)c1c(-c2ccc(O)cc2)sc2cc(O)ccc12 [Raloxifene hydrochloride],excitability to 1-s acoustic pulses,[5],9.93
same,activity during period 15,[1],-8.58
CN(C)CCc1c[nH]c2ccc(Cn3cncn3)cc12 [Rizatriptan benzoate],habituation to 1-s acoustic pulses,[4],-2.41
same,excitability to 1-s acoustic pulses,[5],-3.58
same,activity during period 15,[1],-3.72
same,optomotor response to green moving lines,[3],3.24
Nc1ccn([C@@H]2O[C@H](CO)[C@@H](O)C2(F)F)c(=O)n1 [Gemcitabine hydrochloride],optomotor response to green moving lines,[3],0.29
same,startle response to 20-s acoustic pulses,[7],3.92
Nc1nc(NC2CC2)c2ncn([C@H]3C=C[C@@H](CO)C3)c2n1 [Abacavir hemisulfate],optomotor response to green moving lines,[3],6.07
CC(c1cc2ccccc2s1)N(O)C(N)=O (configuration not stated) [Zileuton],optomotor response to blue moving lines,[6],-7.52
same,optomotor response,[2],-16.8
CCc1nc(N)nc(N)c1-c1ccc(Cl)cc1 [Pyrimethamine],activity during period 15,[1],-4.35
same,optomotor response to green moving lines,[3],6.72
same,startle response to 20-s acoustic pulses,[7],1.7
COc1ccccc1OCCNCC(O)COc1cccc2[nH]c3ccccc3c12 (configuration not stated) [Carvedilol],habituation to 1-s acoustic pulses,[4],2.04
same,excitability to 1-s acoustic pulses,[5],21
same,optomotor response to blue moving lines,[6],-0.112
